Laboratory results taken from PubChem BioAssay (EPA / NIEHS).
Where “and” joins values, the source holds several entries; their conditions need not be identical. Equal entries are not always repeated. A structure can be active in one record and inactive in another. Calls of active or inactive are those of the source. Rule for the calls: active = hit-call score of the fitted dose curve at least 0.9, where 1 is the maximum; inactive = score below 0.9.

Read-out: urokinase Plasminogen Activator (uPA), PLAU (gene 5328)
Experiment: BSK_BF4T_uPA: BioMAP Diversity Plus: BF4T Assay for urokinase Plasminogen Activator (uPA) Biomarker Activity (AID 2284275)
Conditions: primary human bronchial epithelial cells with fibroblasts
Procedure: BSK_BF4T is a cell-based, multiplexed-readout assay that uses bronchial epithelial cells and dermal fibroblasts, a human vascular primary cell, with measurements taken at 24 hours after chemical dosing in a microplate: 96-well plate.BSK_BF4TA is an assay component measured in the BSK_BF4T assay. It measures uPA antibody related to regulation of gene expression using ELISA technology.Data from the assay component BSK_BF4TA was analyzed at the endpoint, BSK_BF4TA, in the positive analysis fitting direction relative to DMSO as the negative control and baseline of activity. Using a type of binding reporter, gain or loss-of-signal activity can be used to understand protein changes. To generalize the intended target to other relatable targets, this assay endpoint is annotated to the 'protease' intended target family, where the subfamily is 'serine protease'.
The levels of cell surface (or secreted, indicated by the prefix "s") biomarker endpoints were measured by ELISA. Overt cytotoxicity to cells in confluent adherent cultures (all systems other than the BT system) was assessed by measuring total protein levels using sulforhodamine B (SRB) staining in parallel cultures at the time of biomarker measurements, indicated as SRB endpoints. For proliferation assays for adherent cell types, individual cell types are cultured at sub-confluence and relative cell numbers quantified by SRB staining at time points optimized for each system (48 h: 3C and CASM3C systems; 72 h: BT and HDF3CGF systems; 96 h: SAg system). SRB was performed by staining cells with 0.1% SRB after fixation with 10% TCA and reading wells at 560 nm.Viability and proliferation of PBMC (T cells) was quantified by Alamar Blue reduction for the SAg and BT systems. For PBMC viability (referred to as PBMC Cytotoxicity within the assay endpoint names), cells were plated (75,000/well in a 96-well plate) and then chemical samples added for 1 h before addition of activators, SEB and TSST-1 (20 ng/mL final concentration each). Cells were incubated for 90 h. Then, Alamar Blue (20 uL/well) (Invitrogen, Cat DAL1100) was added for 6 h, and the plates were read with a fluorescence microplate reader at 546/580 nm (excitation/emission). For PBMC proliferation, cells were plated and activated as above but incubated for only 16 h prior to addition of Alamar Blue. Plates were read after 6 h.

| Structure (SMILES) | outcome | AC50 |
| --- | --- | --- |
| FC1CC(F)(F)C(F)(F)C1(F)F (stereo not given) | inactive |  |
| CCO[Si](CCC(F)(F)C(F)(F)C(F)(F)C(F)(F)C(F)(F)C(F)(F)F)(OCC)OCC | inactive |  |
| Cc1ccc(S(=O)(=O)OCC(F)(F)C(F)(F)C(F)(F)C(F)(F)C(F)(F)C(F)F)cc1 | inactive |  |
| OCC(F)(F)C(F)(F)C(F)(F)C(F)F | inactive |  |
| C=C(C)C(=O)OCCC(F)(F)C(F)(F)C(F)(F)C(F)(F)C(F)(C(F)(F)F)C(F)(F)F | inactive |  |
| FC(F)(F)C(F)(F)C(F)(F)C(F)(F)C(F)(F)C(F)(F)C(F)(F)C(F)(F)F | inactive |  |
| O=C(O)C(F)(F)C(F)(F)C(F)(F)C(F)(F)C(F)(F)C(F)(F)C(F)(F)C(F)(F)C(F)(F)C(F)(F)C(F)(F)C(F)(F)C(F)(F)F | inactive |  |
| C=C(C)C(=O)OCC(F)(F)C(F)(F)C(F)(F)F | inactive |  |
| O=S(=O)(OCC(F)F)C(F)(F)F | inactive |  |
| O=C(O)C(F)(OC(F)(F)C(F)(OC(F)(F)C(F)(F)C(F)(F)F)C(F)(F)F)C(F)(F)F (stereo not given) | inactive |  |
| CC(C)(C)C(=O)CC(=O)C(F)(F)C(F)(F)C(F)(F)F | inactive |  |
| FC(F)(Br)C(F)(F)C(F)(F)C(F)(F)C(F)(F)C(F)(F)Br | inactive |  |
| NC(=O)C(F)(F)C(F)(F)C(F)(F)C(F)(F)F | inactive |  |
| O=C(Cl)C(F)(F)C(F)(F)C(F)(F)C(F)(F)C(F)(F)C(F)(F)C(F)(F)C(F)(F)F |  | 46 µM (active) and 48 µM (active) and 44.8 µM (active) |
| FC(F)(F)C(F)(F)C(F)(F)C(F)(F)C(F)(F)C(F)(F)C(F)(F)I | inactive |  |
| O=C(O)C(F)(F)C(F)(F)C(F)(F)C(F)(F)C(F)(F)C(F)(F)C(F)(F)C(F)(F)C(F)(F)C(F)F |  | 41.3 µM (active) and 17.5 µM (active) |
| CCCCCCCCC(F)(F)C(F)(F)C(F)(F)C(F)(F)C(F)(F)C(F)(F)F | inactive |  |
| FC(F)(I)C(F)(F)C(F)(F)C(F)(F)I |  | 49.9 µM (active) and 53.8 µM (active) and 46.2 µM (active) |
| FC(F)(F)C(F)(F)C(F)(F)N(C(F)(F)C(F)(F)C(F)(F)F)C(F)(F)C(F)(F)C(F)(F)F | inactive |  |
| FC(F)(F)C(F)(F)C(F)(F)C(F)(F)C(F)(F)C(F)(F)C(F)(F)C(F)(F)CCS | inactive |  |

| Structure (SMILES) | outcome | AC50 |
| --- | --- | --- |
| O=C(O)C(F)(F)C(F)(F)OC(F)(F)F | inactive |  |
| N=C(N)C(F)(F)C(F)(F)C(F)(F)C(F)(F)C(F)(F)C(F)(F)C(F)(F)F | inactive |  |
| C=CC(F)(F)C(F)(F)C(F)(F)C(F)(F)C(F)(F)C(F)(F)C(F)(F)C(F)(F)C=C | inactive |  |
| O=S(=O)(O)C(F)(F)C(F)(F)C(F)(F)C(F)(F)C(F)(F)C(F)(F)C(F)(F)F | inactive |  |
| OCC(F)(F)C(F)(F)C(F)(F)C(F)(F)C(F)(F)C(F)F | inactive |  |
| O=C(O)C=C(C(F)(F)F)C(F)(F)F | inactive |  |
| O=P(O)(O)OCCC(F)(F)C(F)(F)C(F)(F)C(F)(F)C(F)(F)C(F)(F)F | inactive |  |
| FC(F)(F)C(F)(F)CNCC(F)(F)C(F)(F)F | inactive |  |
| C=CC(=O)OCC(F)(F)C(F)(F)C(F)(F)C(F)(F)COC(=O)C=C | inactive | 30 µM (active) |
| O=C(O)C(F)(F)C(F)(F)C(F)(F)C(F)(F)C(F)(F)C(F)(F)C(F)(F)C(F)(F)Cl |  | 45.3 µM (active) and 46.1 µM (active) |
| C=CC(=O)OCC(F)(F)C(F)(F)C(F)(F)C(F)(F)C(F)(F)C(F)(F)C(F)(F)F | inactive |  |
| OCC(F)(F)C(F)(F)C(F)(F)F | inactive |  |
| O=C(O)C(F)(F)C(F)(F)C(F)(F)C(F)(F)F | inactive |  |
| O=C(O)C(F)(F)C(F)(F)C(F)F | inactive |  |
| O=C(O)C(F)(F)C(F)(F)C(F)(F)F | inactive |  |
| O=C(O)C(F)(F)C(F)(F)C(F)(F)C(F)(F)C(F)(F)C(F)(F)C(F)(F)C(F)(F)C(F)(F)C(F)(F)C(F)(F)C(F)(F)F | inactive |  |
| O=C(O)C(F)(F)C(F)(F)F | inactive |  |
| FC(F)(F)C(F)(F)C(F)(F)C(F)(F)CCI | inactive |  |
| OCC(F)(F)C(F)(F)C(F)(F)C(F)(F)C(F)(F)C(F)(F)F | inactive |  |
